Measured values from paper PMC7862700, “An all-to-all approach to the identification of sequence-specific readers for epigenetic DNA modifications on cytosine”.

What was measured:
Assay in all cases: DAPPL (digital affinity profiling via proximity ligation, sequencing); 10 mM Tris-HCl pH 7.5, 50 mM NaCl, 1 mM DTT, 4% glycerol, room temperature, 30 min; GST-TFs on glutathione beads, 16-mer random dsDNA library, 0.1% formaldehyde crosslink after washing; high values mean tight binding
Conditions in all cases: protein: recombinant; tags: N-terminal GST; dsDNA, one strand shown
FLI1 = biological target: T1, FLI1 (Homo sapiens, UniProt Q01543 1-452)
T1 sequence: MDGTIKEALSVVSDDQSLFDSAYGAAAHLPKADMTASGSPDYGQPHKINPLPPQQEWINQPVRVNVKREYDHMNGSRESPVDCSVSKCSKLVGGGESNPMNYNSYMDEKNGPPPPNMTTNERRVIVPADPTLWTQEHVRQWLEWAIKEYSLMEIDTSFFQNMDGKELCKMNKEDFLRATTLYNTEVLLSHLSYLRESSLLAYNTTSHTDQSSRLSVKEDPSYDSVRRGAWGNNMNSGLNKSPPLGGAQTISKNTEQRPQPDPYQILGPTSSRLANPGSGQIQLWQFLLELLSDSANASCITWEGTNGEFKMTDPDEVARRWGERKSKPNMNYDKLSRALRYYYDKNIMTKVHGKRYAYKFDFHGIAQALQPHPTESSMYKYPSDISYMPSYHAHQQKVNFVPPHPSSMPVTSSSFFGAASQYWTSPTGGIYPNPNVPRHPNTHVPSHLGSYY
In short: (§1)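 GST fusions of human transcription factors were expressed in yeast and captured with glutathione beads. Once given DNA barcodes and pooled alongside a tag-only sample, they were incubated for 30 min at room temperature with 200 nmole of a random double-stranded 16-mer DNA library in Tris/NaCl/DTT/glycerol buffer, then washed, crosslinked (0.1% formaldehyde), proximity-ligated, PCR-amplified and sequenced on an Illumina NextSeq500. The binding signal of each hexamer is its read frequency for a factor divided by its frequency for the tag-only sample.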

ELK1 = biological target: T2, ELK1 (Homo sapiens, UniProt P19419 1-428)
T2 sequence: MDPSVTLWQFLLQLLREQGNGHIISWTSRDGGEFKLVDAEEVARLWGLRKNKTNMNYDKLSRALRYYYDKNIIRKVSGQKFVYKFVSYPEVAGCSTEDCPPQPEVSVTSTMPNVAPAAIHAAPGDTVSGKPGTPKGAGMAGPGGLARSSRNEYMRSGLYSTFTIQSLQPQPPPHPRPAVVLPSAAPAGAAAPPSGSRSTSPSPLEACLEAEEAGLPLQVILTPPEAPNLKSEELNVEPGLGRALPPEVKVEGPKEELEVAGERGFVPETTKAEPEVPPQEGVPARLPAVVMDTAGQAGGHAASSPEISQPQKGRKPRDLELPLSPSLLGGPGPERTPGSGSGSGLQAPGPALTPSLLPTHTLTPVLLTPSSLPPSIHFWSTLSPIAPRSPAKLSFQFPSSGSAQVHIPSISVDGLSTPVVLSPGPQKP
In short: as §1

GABPA = biological target: T3, GABPA (Homo sapiens, UniProt Q06546 1-454)
T3 sequence: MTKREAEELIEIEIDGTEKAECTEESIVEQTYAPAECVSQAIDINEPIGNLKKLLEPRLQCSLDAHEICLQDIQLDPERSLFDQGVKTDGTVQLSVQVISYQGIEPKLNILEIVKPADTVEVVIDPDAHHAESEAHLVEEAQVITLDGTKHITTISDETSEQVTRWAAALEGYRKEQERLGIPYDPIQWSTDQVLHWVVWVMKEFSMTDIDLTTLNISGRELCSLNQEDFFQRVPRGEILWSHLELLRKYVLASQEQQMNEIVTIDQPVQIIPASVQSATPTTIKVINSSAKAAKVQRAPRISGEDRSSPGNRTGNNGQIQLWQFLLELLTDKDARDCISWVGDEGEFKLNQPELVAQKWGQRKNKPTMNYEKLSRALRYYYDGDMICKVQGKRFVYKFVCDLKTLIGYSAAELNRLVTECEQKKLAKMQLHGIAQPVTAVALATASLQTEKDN
In short: as §1

ERG = biological target: T4, ERG (Homo sapiens, UniProt P11308 1-479)
T4 sequence: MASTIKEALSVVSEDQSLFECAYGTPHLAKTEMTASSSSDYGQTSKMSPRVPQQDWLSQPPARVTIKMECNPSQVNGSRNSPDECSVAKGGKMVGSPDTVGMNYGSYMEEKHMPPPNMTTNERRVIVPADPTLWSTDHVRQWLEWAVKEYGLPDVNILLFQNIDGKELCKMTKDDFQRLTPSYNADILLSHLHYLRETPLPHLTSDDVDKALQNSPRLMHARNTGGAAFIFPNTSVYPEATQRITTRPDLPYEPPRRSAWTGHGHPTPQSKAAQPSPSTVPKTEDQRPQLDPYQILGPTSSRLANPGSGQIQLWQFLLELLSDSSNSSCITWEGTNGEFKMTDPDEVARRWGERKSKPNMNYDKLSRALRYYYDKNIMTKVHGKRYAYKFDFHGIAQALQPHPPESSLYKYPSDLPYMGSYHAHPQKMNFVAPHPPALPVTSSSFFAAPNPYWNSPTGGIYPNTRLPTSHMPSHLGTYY
In short: as §1

ELF1 = ELF1 (Homo sapiens, UniProt P32519 1-619)
In short: as §1

EHF = biological target: T5, EHF (Homo sapiens, UniProt Q9NZC4 1-300)
T5 sequence: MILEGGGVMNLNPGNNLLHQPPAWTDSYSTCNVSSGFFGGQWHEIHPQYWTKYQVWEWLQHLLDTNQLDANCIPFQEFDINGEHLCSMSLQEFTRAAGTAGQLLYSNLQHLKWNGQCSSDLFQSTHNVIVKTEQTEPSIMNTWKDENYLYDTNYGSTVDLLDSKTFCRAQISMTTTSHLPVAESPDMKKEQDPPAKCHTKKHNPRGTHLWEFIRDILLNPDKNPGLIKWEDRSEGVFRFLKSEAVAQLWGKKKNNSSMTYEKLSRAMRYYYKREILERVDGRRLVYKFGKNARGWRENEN
In short: as §1

SPI1 = SPI1 (Homo sapiens, UniProt P17947 1-270)
In short: as §1

SPIB = SPIB (Homo sapiens, UniProt Q01892 1-262)
In short: as §1

ELK3 = biological target: T6, ELK3 (Homo sapiens, UniProt P41970 1-407)
T6 sequence: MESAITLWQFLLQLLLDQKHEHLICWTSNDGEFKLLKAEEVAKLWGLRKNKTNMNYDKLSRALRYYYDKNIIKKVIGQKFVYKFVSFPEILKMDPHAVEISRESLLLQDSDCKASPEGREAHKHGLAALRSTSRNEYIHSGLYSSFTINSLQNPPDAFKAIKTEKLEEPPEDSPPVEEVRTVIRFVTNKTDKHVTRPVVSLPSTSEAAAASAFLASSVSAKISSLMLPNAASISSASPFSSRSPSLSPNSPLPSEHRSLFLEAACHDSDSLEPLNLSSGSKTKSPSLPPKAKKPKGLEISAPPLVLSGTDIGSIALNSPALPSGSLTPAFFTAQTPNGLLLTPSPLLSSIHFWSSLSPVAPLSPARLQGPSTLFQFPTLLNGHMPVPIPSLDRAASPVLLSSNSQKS
In short: as §1

SPIB, sequence (Q01892 whole entry): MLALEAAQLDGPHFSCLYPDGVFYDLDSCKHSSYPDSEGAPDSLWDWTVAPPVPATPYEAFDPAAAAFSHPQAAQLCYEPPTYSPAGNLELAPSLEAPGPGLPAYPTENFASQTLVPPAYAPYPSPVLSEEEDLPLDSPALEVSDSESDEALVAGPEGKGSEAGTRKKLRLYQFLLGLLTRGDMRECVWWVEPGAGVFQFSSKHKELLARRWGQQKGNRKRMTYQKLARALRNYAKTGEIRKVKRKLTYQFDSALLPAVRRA
ELF1, sequence (P32519 whole entry): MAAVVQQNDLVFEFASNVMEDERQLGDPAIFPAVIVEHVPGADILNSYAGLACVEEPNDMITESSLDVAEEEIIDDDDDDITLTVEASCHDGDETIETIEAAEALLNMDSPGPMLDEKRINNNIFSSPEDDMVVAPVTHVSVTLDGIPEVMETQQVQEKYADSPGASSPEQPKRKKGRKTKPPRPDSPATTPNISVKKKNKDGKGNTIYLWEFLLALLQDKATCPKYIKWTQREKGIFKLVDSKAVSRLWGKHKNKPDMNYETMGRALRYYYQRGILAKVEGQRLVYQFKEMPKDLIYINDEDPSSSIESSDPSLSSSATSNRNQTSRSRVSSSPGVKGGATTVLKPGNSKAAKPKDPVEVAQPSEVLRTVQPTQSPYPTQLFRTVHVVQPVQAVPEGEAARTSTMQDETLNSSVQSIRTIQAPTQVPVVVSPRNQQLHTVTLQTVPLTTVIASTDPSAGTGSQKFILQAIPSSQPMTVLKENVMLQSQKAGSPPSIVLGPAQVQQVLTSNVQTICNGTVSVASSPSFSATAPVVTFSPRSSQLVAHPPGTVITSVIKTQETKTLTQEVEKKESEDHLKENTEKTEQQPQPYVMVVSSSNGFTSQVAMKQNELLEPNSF

**Q.** For CGTATT, which binding signal (FLI1) is on record?
**A.** Its binding signal is 1.24 fold enrichment (6-mer frequency, TF over GST control).

**Q.** What about the binding signal (ELK1) of the same sequence?
**A.** Its binding signal is 1.18 fold enrichment (6-mer frequency, TF over GST control).

**Q.** And the binding signal (GABPA)?
**A.** The binding signal was 1.12 fold enrichment (6-mer frequency, TF over GST control).

**Q.** What about the binding signal (ERG) of the same sequence?
**A.** Its binding signal is 1.15 fold enrichment (6-mer frequency, TF over GST control).

**Q.** What about the binding signal (ELF1) of the same sequence?
**A.** Its binding signal is 1.11 fold enrichment (6-mer frequency, TF over GST control).

**Q.** And the binding signal (EHF)?
**A.** Its binding signal is 1.12 fold enrichment (6-mer frequency, TF over GST control).

**Q.** And the binding signal (SPI1)?
**A.** The binding signal was 1.17 fold enrichment (6-mer frequency, TF over GST control).

**Q.** What about the binding signal (SPIB) of the same sequence?
**A.** Its binding signal is 1.24 fold enrichment (6-mer frequency, TF over GST control).

**Q.** What about the binding signal (ELK3) of the same sequence?
**A.** The binding signal was 1.38 fold enrichment (6-mer frequency, TF over GST control).
